Reference: PubChem BioAssay (EPA / NIEHS)
“And” between values parts separate entries of the source, which are not always exact repeats. Equal values may be shown once. Results filed as inconclusive are left out. Some structures have more than one record in an assay (separate samples or runs), and their calls can disagree. The source made the active and inactive calls. How the source made its calls: active means hit-call score of the fitted dose curve at least 0.9, where 1 is the maximum; inconclusive means response in the unintended direction; inactive means score below 0.9.

How the values were obtained:
[1] = target: Estrogen receptor beta (Homo sapiens) (UniProt Q92731); experiment: ATG_hERb_XSP2: Attagene TRANS-FACTORIAL Multi-Species (XSP2) HepG2 Assay for human Estrogen Receptor (ERb) (AID 2283813);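 further: actives raise reporter mRNA above DMSO so AC50 reflects agonist induction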
Estrogen receptor beta (Homo sapiens), sequence (Q92731 whole entry, looked up, the tested form may be a part): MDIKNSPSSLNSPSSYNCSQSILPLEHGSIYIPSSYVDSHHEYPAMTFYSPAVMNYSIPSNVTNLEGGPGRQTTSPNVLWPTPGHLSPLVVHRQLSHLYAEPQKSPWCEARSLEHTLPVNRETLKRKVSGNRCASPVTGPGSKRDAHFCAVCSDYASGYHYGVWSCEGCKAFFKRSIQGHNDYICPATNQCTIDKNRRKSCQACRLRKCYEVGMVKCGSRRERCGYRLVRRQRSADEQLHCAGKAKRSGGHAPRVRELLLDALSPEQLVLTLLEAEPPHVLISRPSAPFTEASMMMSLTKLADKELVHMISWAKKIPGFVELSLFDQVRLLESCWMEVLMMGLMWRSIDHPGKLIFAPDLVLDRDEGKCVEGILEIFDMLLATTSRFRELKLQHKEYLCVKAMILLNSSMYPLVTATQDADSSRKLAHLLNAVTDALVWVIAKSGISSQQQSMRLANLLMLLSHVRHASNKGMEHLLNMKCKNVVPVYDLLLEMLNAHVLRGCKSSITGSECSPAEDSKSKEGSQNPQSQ
Procedure, shortened: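 Transient TRANS reporter system in HepG2: after 24 h of chemical, RNA is reverse-transcribed, reporter cDNA amplified, FAM-labelled and sized by capillary electrophoresis. Induction of the human ERb-Gal4 reporter is measured relative to DMSO.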

[2] = target: zebrafish Estrogen Receptor (ER1), esr1 (gene 259252) (UniProt P57717); experiment: ATG_zfER1_XSP2: Attagene TRANS-FACTORIAL Multi-Species (XSP2) HepG2 Assay for zebrafish Estrogen Receptor (ER1) (AID 2283816)
zebrafish Estrogen Receptor (ER1), esr1 (gene 259252), sequence (P57717 whole entry, looked up, the tested form may be a part): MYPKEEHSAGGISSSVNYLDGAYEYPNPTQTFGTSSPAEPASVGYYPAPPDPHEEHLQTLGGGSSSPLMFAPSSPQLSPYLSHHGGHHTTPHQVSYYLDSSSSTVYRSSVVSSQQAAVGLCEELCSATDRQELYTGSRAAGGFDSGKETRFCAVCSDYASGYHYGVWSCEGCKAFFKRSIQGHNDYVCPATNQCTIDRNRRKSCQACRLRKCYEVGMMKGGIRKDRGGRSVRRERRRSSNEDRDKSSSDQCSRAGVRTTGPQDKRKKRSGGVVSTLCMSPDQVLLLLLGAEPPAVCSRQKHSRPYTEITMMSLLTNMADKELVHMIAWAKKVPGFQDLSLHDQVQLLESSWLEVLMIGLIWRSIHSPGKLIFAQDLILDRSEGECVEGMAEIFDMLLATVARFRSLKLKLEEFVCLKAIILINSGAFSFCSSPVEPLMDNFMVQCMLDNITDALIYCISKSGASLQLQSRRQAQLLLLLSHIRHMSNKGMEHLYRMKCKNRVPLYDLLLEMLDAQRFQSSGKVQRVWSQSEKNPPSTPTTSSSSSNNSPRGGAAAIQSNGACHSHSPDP
Procedure, shortened: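 After 24 h compound exposure, RNA from transfected HepG2 cells was reverse-transcribed and reporter transcripts resolved by capillary electrophoresis. The TRANS format reads exogenous zebrafish ER1-Gal4 chimera activity on GAL4-UAS elements; gain of signal against DMSO.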

[3] = system: zebrafish Estrogen Receptor (ER2a), gene 317734; experiment: ATG_zfER2a_XSP2: Attagene TRANS-FACTORIAL Multi-Species (XSP2) HepG2 Assay for zebrafish Estrogen Receptor (ER2a) (AID 2283818);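 further: hits raise reporter mRNA so AC50 reflects activation of zebrafish ER2a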
Procedure, shortened: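 Multiplexed trans-reporter readout: RT-PCR then capillary electrophoresis of reporter transcripts after 24 h compound treatment. Human HepG2 carries transfected zebrafish ER2a-Gal4 chimera; 3 nM 6-alpha-fluorotestosterone plus 1.5 nM norgestrel present. Induction scored against DMSO.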

[4] = system: frog Estrogen Receptor (ER), gene 398734; experiment: ATG_frER1_XSP2: Attagene TRANS-FACTORIAL Multi-Species (XSP2) HepG2 Assay for frog Estrogen Receptor (ER) (AID 2283821);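 further: hits raise reporter mRNA above DMSO baseline so potency means agonist or activator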
Procedure, shortened: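 Gain-of-signal mRNA reporter assay, HepG2 human liver cells, 24 h dosing; transcripts read by fluorescent RT-PCR fragment analysis, DMSO as negative control.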

[5] = system: zebrafish Estrogen Receptor (ER2b), gene 317733; experiment: ATG_zfER2b_XSP2: Attagene TRANS-FACTORIAL Multi-Species (XSP2) HepG2 Assay for zebrafish Estrogen Receptor (ER2b) (AID 2283823);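 further: fitted upward as reporter gain over DMSO so potency reflects activation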
Procedure, shortened: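 Transcriptional induction measured as reporter mRNA (RT-PCR, fluorescent capillary electrophoresis) in transiently transfected HepG2 cells after 24 h dosing; DMSO served as negative control and baseline.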

[6] = target: GAL4 Transcription Factor (Internal Marker), GAL4 (gene 855828) (UniProt P04386); experiment: ATG_GAL4_XSP2: Attagene TRANS-FACTORIAL Multi-Species (XSP2) HepG2 Assay for GAL4 Transcription Factor (Internal Marker) (AID 2283814);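 further: GAL4 reporter mRNA background control in MRTU transfected cells not a receptor target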
GAL4 Transcription Factor (Internal Marker), GAL4 (gene 855828), sequence (P04386 whole entry, looked up, the tested form may be a part): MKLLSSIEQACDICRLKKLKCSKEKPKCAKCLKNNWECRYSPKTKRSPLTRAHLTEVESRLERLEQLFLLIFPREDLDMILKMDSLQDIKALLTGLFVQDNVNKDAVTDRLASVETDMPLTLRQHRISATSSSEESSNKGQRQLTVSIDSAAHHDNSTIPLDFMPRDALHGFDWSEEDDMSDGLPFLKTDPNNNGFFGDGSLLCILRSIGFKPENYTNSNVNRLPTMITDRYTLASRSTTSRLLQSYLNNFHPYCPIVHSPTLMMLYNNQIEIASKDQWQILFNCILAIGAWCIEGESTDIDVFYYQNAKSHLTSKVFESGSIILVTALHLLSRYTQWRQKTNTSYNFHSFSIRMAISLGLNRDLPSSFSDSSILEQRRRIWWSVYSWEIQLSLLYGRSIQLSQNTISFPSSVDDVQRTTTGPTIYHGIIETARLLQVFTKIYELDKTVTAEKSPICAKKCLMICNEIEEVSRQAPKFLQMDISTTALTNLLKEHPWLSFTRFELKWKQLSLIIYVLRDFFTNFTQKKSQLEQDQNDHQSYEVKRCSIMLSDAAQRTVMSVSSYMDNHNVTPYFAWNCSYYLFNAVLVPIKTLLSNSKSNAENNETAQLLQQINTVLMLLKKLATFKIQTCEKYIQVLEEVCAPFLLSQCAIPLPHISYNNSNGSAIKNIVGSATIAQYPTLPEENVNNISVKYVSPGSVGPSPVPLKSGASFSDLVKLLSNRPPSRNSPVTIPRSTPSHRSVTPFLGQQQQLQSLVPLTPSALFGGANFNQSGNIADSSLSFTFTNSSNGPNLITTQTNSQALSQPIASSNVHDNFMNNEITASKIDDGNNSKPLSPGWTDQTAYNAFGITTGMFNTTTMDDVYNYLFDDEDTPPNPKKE
Procedure: ATG_XSP2_multi-species_TRANS is a cell-based, multiplexed assay created by modifying the existing Attagene TRANS-FACTORIAL system to include a panel of nuclear receptors from some or all the following species: human (Homo sapiens), mouse (Mus musculus), frog (Xenopus laevis), zebrafish (Danio rerio), chicken (Gallus gallus), and turtle (Chrysemys picta). The ECOTOX-FACTORIAL format uses HepG2, a human liver cell line, with measurements taken at 24 hours after chemical dosing in a 24-well plate. Xsp2 included 3 nM 6-alpha-fluorotestosterone and 1.5 nM norgestrel to stimulate the androgen receptor.ATG_GAL4_XSP2 is one of 29 assay components measured or calculated from the ATG_XSP2_multi-species_TRANS assay. It is designed to make measurements of mRNA induction, a form of inducible reporter, as detected with fluorescence intensity signals by Reverse transcription polymerase chain reaction (RT-PCR) and Capillary electrophoresis technology.This assay endpoint, ATG_GAL4_XSP2, was analyzed in the positive analysis fitting direction relative to DMSO as the negative control and baseline of activity. Using a type of inducible reporter, measures of mRNA for gain-of-signal activity can be used to understand the background control at the transcription factor-level as they relate to the gene. Furthermore, this assay endpoint can be referred to as a secondary readout, because this assay has produced multiple assay endpoints where this one serves a background control function. To generalize the intended target to other relatable targets, this assay endpoint is annotated to the background measurement intended target family, where the subfamily is baseline control.
Human liver HepG2 cells are transiently transfected with multiple reporter transcription units (MRTUs) in 6-well plates using FuGene 6 reagent (Roche; 3 ml FuGene/1 mg DNA). The MRTU constructs are regulated by a cis-regulating element (promoter). […] A major difference between the CIS and TRANS system is that in CIS activities of endogenous TFs are measured, whereas the TRANS assay evaluates changes in activities of exogenous, chimeric NR-Gal4 proteins. […] At the end of 24 hour incubation, total RNA was isolated using TriZol reagent (Invitrogen). The isolated RNA is then reverse-transcribed using oligo(dT) primer and Mo-MLV reverse transcriptase (Invitrogen) with DNAse I (Ambion) treatment for 30 min. The one-tenth of the produced cDNA was amplified by PCR using Taq DNA polymerase (Invitrogen) and two reporter sequence-specific primers. The PCR products were fluorescently labeled by primer extension with 6-arboxyfluorescein (6-FAM) 5'-labeled reporter sequence-specific primer (2 min at 95 C, 20 s at 68 C and 10 min at 72 C) and these products were digested with 5U of HpaI (New England Biolabs) for 2h at 37 C. The fragments were purified using Qiaquick PCR columns (Qiagen), analyzed on an ABI 3130xL genetic analyzer (Applied Biosystems) with peak positions identified by using a set of X-rhodamine (ROX)-labeled MapMarker1000 molecular weight standards (BioVentures). The raw capillary electrophoresis data was processed using Attagraph software (Attagene).

[7] = system: turtle Androgen Receptor (AR), gene 101947425; experiment: ATG_trAR_XSP2: Attagene TRANS-FACTORIAL Multi-Species (XSP2) HepG2 Assay for turtle Androgen Receptor (AR) (AID 2283815)
Procedure, shortened: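 Reporter transcripts were quantified via RT-PCR and capillary electrophoresis and fitted upward against DMSO. Transiently transfected human HepG2 cells carrying NR-Gal4 chimeras were exposed 24 h, with 3 nM 6-alpha-fluorotestosterone plus 1.5 nM norgestrel added.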

[8] = system: chicken Androgen Receptor (AR), gene 422165; experiment: ATG_chAR_XSP2: Attagene TRANS-FACTORIAL Multi-Species (XSP2) HepG2 Assay for chicken Androgen Receptor (AR) (AID 2283819);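 further: hits raise reporter mRNA above DMSO so potency is for activation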
Procedure, shortened: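 Readout is reporter mRNA induction via RT-PCR/capillary electrophoresis after 24 h chemical exposure, positive direction relative to DMSO. Transiently transfected HepG2 express chimeric chicken AR–GAL4; AR stimulated by 3 nM 6-alpha-fluorotestosterone and 1.5 nM norgestrel.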

[9] = target: human Androgen Receptor (AR), AR (gene 367) (UniProt P10275); experiment: ATG_hAR_XSP2: Attagene TRANS-FACTORIAL Multi-Species (XSP2) HepG2 Assay for human Androgen Receptor (AR) (AID 2283820)
human Androgen Receptor (AR), AR (gene 367), sequence (P10275 whole entry, looked up): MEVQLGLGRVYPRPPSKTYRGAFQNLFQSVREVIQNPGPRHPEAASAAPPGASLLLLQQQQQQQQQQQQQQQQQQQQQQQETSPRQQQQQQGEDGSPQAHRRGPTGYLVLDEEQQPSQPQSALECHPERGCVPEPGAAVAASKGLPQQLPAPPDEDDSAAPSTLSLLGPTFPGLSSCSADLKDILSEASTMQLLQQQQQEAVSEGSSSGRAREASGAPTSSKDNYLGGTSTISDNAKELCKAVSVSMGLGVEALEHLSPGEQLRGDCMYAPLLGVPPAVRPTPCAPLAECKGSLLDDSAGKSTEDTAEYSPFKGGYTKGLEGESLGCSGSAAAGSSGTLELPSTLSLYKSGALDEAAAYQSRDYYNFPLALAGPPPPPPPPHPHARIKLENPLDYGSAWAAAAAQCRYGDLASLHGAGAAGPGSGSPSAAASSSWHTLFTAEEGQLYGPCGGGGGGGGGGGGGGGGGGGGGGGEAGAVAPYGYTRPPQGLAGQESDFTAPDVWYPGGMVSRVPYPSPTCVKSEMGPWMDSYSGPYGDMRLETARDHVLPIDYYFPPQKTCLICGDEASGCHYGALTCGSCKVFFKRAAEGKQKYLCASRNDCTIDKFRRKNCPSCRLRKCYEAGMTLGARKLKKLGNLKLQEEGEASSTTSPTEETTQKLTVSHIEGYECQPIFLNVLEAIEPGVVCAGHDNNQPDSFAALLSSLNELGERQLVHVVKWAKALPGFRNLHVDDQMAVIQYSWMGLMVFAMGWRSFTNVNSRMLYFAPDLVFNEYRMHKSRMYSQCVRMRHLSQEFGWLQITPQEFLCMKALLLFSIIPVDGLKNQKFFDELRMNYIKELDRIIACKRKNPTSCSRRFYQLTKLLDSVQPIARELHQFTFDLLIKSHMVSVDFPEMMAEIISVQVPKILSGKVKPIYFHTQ
Procedure: ATG_XSP2_multi-species_TRANS is a cell-based, multiplexed assay created by modifying the existing Attagene TRANS-FACTORIAL system to include a panel of nuclear receptors from some or all the following species: human (Homo sapiens), mouse (Mus musculus), frog (Xenopus laevis), zebrafish (Danio rerio), chicken (Gallus gallus), and turtle (Chrysemys picta). The ECOTOX-FACTORIAL format uses HepG2, a human liver cell line, with measurements taken at 24 hours after chemical dosing in a 24-well plate. Xsp2 included 3 nM 6-alpha-fluorotestosterone and 1.5 nM norgestrel to stimulate the androgen receptor.ATG_hAR_XSP2 is one of 29 assay components measured or calculated from the ATG_XSP2_multi-species_TRANS assay. It is designed to make measurements of mRNA induction, a form of inducible reporter, as detected with fluorescence intensity signals by Reverse transcription polymerase chain reaction (RT-PCR) and Capillary electrophoresis technology.The assay endpoint ATG_hAR_XSP2 was analyzed in the positive analysis fitting direction relative to DMSO as the negative control and baseline of activity. […] Furthermore, this assay endpoint can be referred to as a primary readout, because this assay has produced multiple assay endpoints where this one serves a reporter gene function. […]

[10] = ATG_M_19_XSP2: Attagene TRANS-FACTORIAL Multi-Species (XSP2) HepG2 Assay for M32 Transcription Factor (Internal Marker) (AID 2283822)
Procedure, shortened: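 Internal background marker in a multi-species nuclear receptor TRANS panel: transfected HepG2 cells exposed 24 h, with 3 nM 6-alpha-fluorotestosterone and 1.5 nM norgestrel present. Readout is RT-PCR of reporter transcripts resolved by capillary electrophoresis, gain-of-signal versus DMSO.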

Measured: AC50

CC(C)CCCCCCc1ccc(O)cc1
inactive: [1] | [3]
active: [2] 5.75 µM | [4] 0.75 µM | [5] 1.44 µM

CC1(C)C(C=C(Cl)Cl)C1C(=O)OCc1cccc(Oc2ccccc2)c1 (stereo not drawn)
active: [3] 18.6 µM | [5] 100 µM
not listed: [1] | [2]
inactive: all other assays above

CC(C)(c1ccc(O)cc1)c1ccc(O)cc1
active: [2] 2.53 µM | [3] 2.65 µM | [4] 2.64 µM | [5] 2.08 µM

CC(=O)S[C@@H]1CC2=CC(=O)CC[C@]2(C)[C@H]2CC[C@@]3(C)[C@@H](CC[C@@]34CCC(=O)O4)[C@H]12
active: [5] 74 µM
not listed: [7] | [8] | [9]
inactive: all other assays above

Oc1ccc(C(c2ccc(O)cc2)C(Cl)(Cl)Cl)cc1
active: [2] 3.11 µM | [3] 0.271 µM | [5] 0.524 µM
inactive: [1] | [6] | [4]

C=CCOC(Cn1ccnc1)c1ccc(Cl)cc1Cl (stereo not drawn)
inactive: [1] | [6] | [2] | [3] | [4] | [5]

CCCCC(CC)CN1C(=O)C2C3C=CC(C3)C2C1=O (stereo not drawn)
active: [5] 51.4 µM
not listed: [7] | [8] | [9]
inactive: all other assays above

CN(C)C(=O)Nc1ccc(Cl)c(Cl)c1
active: [3] 24.9 µM | [4] 19.6 µM | [5] 130 µM and 65.2 µM
inactive: [2] | [3] | [4]

O=C(c1ccc(O)cc1O)c1ccc(O)cc1O
active: [1] 1.32 µM | [2] 4.21 µM | [3] 1.12 µM | [8] 8.13 µM | [4] 1.66 µM | [5] 2.47 µM

CSC(=O)c1cccc2nnsc12
inactive: [6] | [2] | [3] | [8] | [4]
active: [5] 152 µM and 121 µM

N[C@@H](Cc1cc(I)c(Oc2ccc(O)c(I)c2)c(I)c1)C(=O)O
active: [2] 5.09 µM | [3] 3.71 µM | [4] 3.68 µM | [5] 4.9 µM
inactive: [6] | [7] | [2] | [3] | [4] | [5]

C#C[C@]1(O)CC[C@H]2[C@@H]3CCC4=CC(=O)CC[C@@H]4[C@H]3CC[C@@]21CC
active: [3] 0.318 µM | [4] 0.275 µM | [5] 0.651 µM
inactive: [6] | [7] | [2] | [3] | [4] | [5]

CCCCC(CC)COC(=O)c1ccccc1C(=O)O (stereo not drawn)
inactive: [1] | [3] | [8]
active: [4] 4.22 µM | [5] 48.9 µM

CCN(Cc1c(F)cccc1Cl)c1c([N+](=O)[O-])cc(C(F)(F)F)cc1[N+](=O)[O-]
active: [2] 6.69 µM | [5] 10.2 µM and 4.04 µM
inactive: [1] | [7] | [2] | [8] | [4] | [10]
